Assay results from the supplement of paper PMC8728848.
Many of the other results were omitted from the sample, so the strongest signals are more common in it than they were.

Experiments:
Experiment in all cases: glycan array binding signal (z-score within array); higher = stronger binding
Conditions in all cases: glycan notation: IUPAC condensed, linker removed
Gal6S(b1-4)Glc6S = target: Gal6S(b1-4)Glc6S
How it was run: (§1)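 The binding signal is a Z-score computed within each array and averaged over linkers. Arrays of the same protein sequence at different concentrations or buffers were also averaged together. Data originate from 3228 arrays in the Consortium for Functional Glycomics database, kept only where the protein sequence was available.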

[1] = target: GalNAc(b1-4)GlcNAc(b1-2)Man
How it was run: as §1

GalNAc(b1-4)GlcNAc6S = target: GalNAc(b1-4)GlcNAc6S
How it was run: as §1

GlcA(b1-6)Gal = target: GlcA(b1-6)Gal
How it was run: as §1

[2] = target: GlcNAc(b1-2)[GlcNAc(b1-4)]Man(a1-3)[GlcNAc(b1-4)][GlcNAc(b1-2)[GlcNAc(b1-6)]Man(a1-6)]Man(b1-4)GlcNAc(b1-4)[Fuc(a1-6)]GlcNAc
How it was run: as §1

[3] = target: GlcNAc(b1-3)Gal(b1-4)GlcNAc(b1-2)Man(a1-3)[GlcNAc(b1-3)Gal(b1-4)GlcNAc(b1-2)Man(a1-6)]Man(b1-4)GlcNAc(b1-4)GlcNAc
How it was run: as §1

GlcNAc(b1-3)Man = target: GlcNAc(b1-3)Man
How it was run: as §1

[4] = target: GlcNAc(b1-3)[GlcNAc(b1-4)][GlcNAc(b1-6)]GlcNAc
How it was run: as §1

Man(a1-2)Man(a1-3)Man = target: Man(a1-2)Man(a1-3)Man
How it was run: as §1

[5] = target: Man(a1-3)[Man(a1-6)]Man(a1-6)[Man(a1-2)Man(a1-3)]Man(b1-4)GlcNAc(b1-4)GlcNAc
How it was run: as §1

[6] = target: Neu5Ac(a2-3)Gal(b1-3)[Fuc(a1-4)]GlcNAc
How it was run: as §1

[7] = target: Neu5Ac(a2-3)Gal(b1-4)GlcNAc(b1-2)Man(a1-3)[Neu5Ac(a2-3)Gal(b1-4)GlcNAc(b1-2)Man(a1-6)]Man(b1-4)GlcNAc(b1-4)GlcNAc
How it was run: as §1

[8] = target: Neu5Ac(a2-3)Gal(b1-4)GlcNAc(b1-2)[Neu5Ac(a2-3)Gal(b1-4)GlcNAc(b1-4)]Man(a1-3)[GlcNAc(b1-4)][Neu5Ac(a2-3)Gal(b1-4)GlcNAc(b1-4)Man(a1-6)]Man(b1-4)GlcNAc(b1-4)GlcNAc
How it was run: as §1

[9] = target: Neu5Ac(a2-3)Gal(b1-4)GlcNAc(b1-2)[Neu5Ac(a2-3)Gal(b1-4)GlcNAc(b1-6)]Man(a1-6)[Neu5Ac(a2-3)Gal(b1-4)GlcNAc(b1-2)Man(a1-3)]Man(b1-4)GlcNAc(b1-4)GlcNAc
How it was run: as §1

[10] = target: Neu5Ac(a2-3)Gal(b1-4)GlcNAc(b1-3)Gal(b1-4)GlcNAc(b1-3)GalNAc
How it was run: as §1

[11] = target: Neu5Ac(a2-3)Gal(b1-4)[Fuc(a1-3)]GlcNAc(b1-3)Gal
How it was run: as §1

[12] = target: Neu5Ac(a2-3)Gal(b1-4)[Fuc(a1-3)]GlcNAc(b1-6)[Neu5Ac(a2-3)Gal(b1-3)]GalNAc
How it was run: as §1

Neu5Ac(a2-3)GalNAc = target: Neu5Ac(a2-3)GalNAc
How it was run: as §1

[13] = target: Neu5Ac(a2-3)[GalNAc(b1-4)]Gal(b1-4)Glc
How it was run: as §1

[14] = target: Neu5Ac(a2-6)Gal(b1-4)GlcNAc(b1-2)Man(a1-3)Man(b1-4)GlcNAc(b1-4)GlcNAc
How it was run: as §1

[15] = target: Neu5Ac(a2-6)Gal(b1-4)GlcNAc(b1-2)Man(a1-3)[Neu5Ac(a2-6)Gal(b1-4)GlcNAc(b1-2)Man(a1-6)]Man(b1-4)GlcNAc(b1-4)[Fuc(a1-6)]GlcNAc
How it was run: as §1

[16] = target: Neu5Ac(a2-6)Gal(b1-4)GlcNAc(b1-2)Man(a1-6)[GlcNAc(b1-2)Man(a1-3)]Man(b1-4)GlcNAc(b1-4)GlcNAc
How it was run: as §1

[17] = target: Neu5Ac(a2-6)Gal(b1-4)GlcNAc(b1-2)Man(a1-6)[Man(a1-3)]Man(b1-4)GlcNAc(b1-4)GlcNAc
How it was run: as §1

[18] = target: Neu5Ac(a2-6)Gal(b1-4)GlcNAc(b1-2)[Neu5Ac(a2-6)Gal(b1-4)GlcNAc(b1-4)]Man(a1-3)[GlcNAc(b1-4)][Neu5Ac(a2-6)Gal(b1-4)GlcNAc(b1-2)[Neu5Ac(a2-6)Gal(b1-4)GlcNAc(b1-6)]Man(a1-6)]Man(b1-4)GlcNAc(b1-4)GlcNAc
How it was run: as §1

[19] = target: Neu5Ac(a2-6)Gal(b1-4)GlcNAc(b1-2)[Neu5Ac(a2-6)Gal(b1-4)GlcNAc(b1-6)]Man(a1-6)[Neu5Ac(a2-6)Gal(b1-4)GlcNAc(b1-2)Man(a1-3)][GlcNAc(b1-4)]Man(b1-4)GlcNAc(b1-4)GlcNAc
How it was run: as §1

[20] = target: Neu5Ac(a2-6)Gal(b1-4)GlcNAc(b1-3)Gal(b1-4)GlcNAc(b1-3)Gal(b1-4)GlcNAc(b1-2)Man(a1-3)[Neu5Ac(a2-6)Gal(b1-4)GlcNAc(b1-3)Gal(b1-4)GlcNAc(b1-3)Gal(b1-4)GlcNAc(b1-2)Man(a1-6)]GalNAc
How it was run: as §1

Neu5Gc(a2-6)GalNAc = target: Neu5Gc(a2-6)GalNAc
How it was run: as §1

B1: Ovorubin (Pomacea canaliculata), J7I2T6 (protein)
chain: MFVATSLLLAIATLVVRASPHNYLIMDIEPPKSVSERDILNLLSPLQVKHSFRVTGSTRLLIVIRLDAQSYEKLDEITVPGKVEVIPAVNMADTMERCGVSWPRVELTDDNVTLFESESTLTDVTKEQLKAMLIGYGEHMSGLLQAHRFEYYQAAGATPHRHFVFVNSVPDEIEVFGREGVDIWGGPGEFVVKPQYVTRI
- glycan array binding signal (z-score) (Gal6S(b1-4)Glc6S): 3.93
- glycan array binding signal (z-score) [1]: -0.618
- glycan array binding signal (z-score) (GalNAc(b1-4)GlcNAc6S): -0.066
- glycan array binding signal (z-score) (GlcA(b1-6)Gal): -0.181
- glycan array binding signal (z-score) [2]: -0.233
- glycan array binding signal (z-score) [3]: -0.39
- glycan array binding signal (z-score) (GlcNAc(b1-3)Man): -0.105
- glycan array binding signal (z-score) [4]: 7.53
- glycan array binding signal (z-score) (Man(a1-2)Man(a1-3)Man): 0.255
- glycan array binding signal (z-score) [5]: -0.9
- glycan array binding signal (z-score) [6]: -0.148
- glycan array binding signal (z-score) [7]: -0.45
- glycan array binding signal (z-score) [8]: -0.397
- glycan array binding signal (z-score) [9]: 0.215
- glycan array binding signal (z-score) [10]: 0.207
- glycan array binding signal (z-score) [11]: -1.06
- glycan array binding signal (z-score) [12]: -0.055
- glycan array binding signal (z-score) (Neu5Ac(a2-3)GalNAc): 0.287
- glycan array binding signal (z-score) [13]: -0.336
- glycan array binding signal (z-score) [14]: 0.036
- glycan array binding signal (z-score) [15]: -0.129
- glycan array binding signal (z-score) [16]: -0.738
- glycan array binding signal (z-score) [17]: -0.358
- glycan array binding signal (z-score) [18]: 3.19
- glycan array binding signal (z-score) [19]: -0.646
- glycan array binding signal (z-score) [20]: 3.06
- glycan array binding signal (z-score) (Neu5Gc(a2-6)GalNAc): 0.691
